Data taken from the supplement of paper PMC12819154, “High-throughput peptide-centric local stability assay extends protein–ligand identification to membrane proteins, tissues and bacteria” (Nature Structural & Molecular Biology, 2025).

compound: Nc1ncnc2c1ncn2[C@@H]1O[C@H](COP(=O)(O)OP(=O)(O)OP(=O)(O)O)[C@@H](O)[C@H]1O [adenosine 5'-triphosphate]; test: log2 fold change of tryptic peptide abundance, ligand vs vehicle (limited proteolysis) (log2 ratio); higher = more trypsin-susceptible (destabilized); conditions: ligand concentration: 5 mM; sample: E. coli desalted lysate; replicate design: treated before aliquoting
Description: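 HT-PELSA: desalted E. coli K-12 BW25113 lysate (with 12 mM MgCl2) incubated with 5 mM ATP (pH 7) or water for 30 min at 25 C, then a 4 min trypsin pulse at 22 C. Peptides were quantified by DIA-MS (4 replicates). Value is the peptide log2 fold change (treated/control); negative = stabilized. Scale: negative = ligand-stabilized region.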
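Also: lysate desalted by size exclusion to strip endogenous ATP, peptide intensities built from DIA-NN precursor signals, and peptides missing any value discarded before comparison.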

UniProt P24193, sequence (P24193 whole entry): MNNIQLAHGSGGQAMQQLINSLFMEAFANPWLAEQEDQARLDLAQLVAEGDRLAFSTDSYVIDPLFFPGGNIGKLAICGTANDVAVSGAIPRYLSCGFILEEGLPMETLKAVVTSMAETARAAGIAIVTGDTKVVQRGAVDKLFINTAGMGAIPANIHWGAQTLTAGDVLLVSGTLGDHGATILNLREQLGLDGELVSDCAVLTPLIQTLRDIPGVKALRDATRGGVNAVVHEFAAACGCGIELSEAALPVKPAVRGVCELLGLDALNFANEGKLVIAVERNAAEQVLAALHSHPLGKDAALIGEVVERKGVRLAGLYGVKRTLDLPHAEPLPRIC
UniProt P37760, sequence (P37760 whole entry): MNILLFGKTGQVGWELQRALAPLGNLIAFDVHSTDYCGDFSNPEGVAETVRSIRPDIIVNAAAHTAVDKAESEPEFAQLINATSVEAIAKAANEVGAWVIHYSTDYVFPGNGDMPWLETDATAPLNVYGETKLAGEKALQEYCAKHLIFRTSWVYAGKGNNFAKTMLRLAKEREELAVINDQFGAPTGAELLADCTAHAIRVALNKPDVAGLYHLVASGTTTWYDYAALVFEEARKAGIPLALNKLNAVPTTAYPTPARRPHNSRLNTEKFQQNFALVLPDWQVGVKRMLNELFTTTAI
UniProt P14294, sequence (P14294 whole entry): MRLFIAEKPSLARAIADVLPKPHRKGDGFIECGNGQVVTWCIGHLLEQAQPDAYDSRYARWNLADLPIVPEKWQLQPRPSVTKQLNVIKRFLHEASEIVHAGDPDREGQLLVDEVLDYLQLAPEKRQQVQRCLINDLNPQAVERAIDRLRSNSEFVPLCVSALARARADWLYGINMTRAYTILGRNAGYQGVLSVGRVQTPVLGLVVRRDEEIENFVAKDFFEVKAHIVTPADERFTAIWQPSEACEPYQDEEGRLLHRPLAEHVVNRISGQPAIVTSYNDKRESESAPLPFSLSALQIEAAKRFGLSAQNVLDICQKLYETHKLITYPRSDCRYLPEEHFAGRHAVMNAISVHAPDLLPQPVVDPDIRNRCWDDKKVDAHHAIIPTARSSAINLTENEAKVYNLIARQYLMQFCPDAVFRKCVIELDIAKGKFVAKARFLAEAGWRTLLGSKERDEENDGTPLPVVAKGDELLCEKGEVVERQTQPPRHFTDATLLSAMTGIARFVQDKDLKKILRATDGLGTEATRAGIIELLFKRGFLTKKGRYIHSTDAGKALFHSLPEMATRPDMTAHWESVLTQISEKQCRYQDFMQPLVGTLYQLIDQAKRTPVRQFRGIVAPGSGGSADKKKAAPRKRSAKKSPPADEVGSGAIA
UniProt P71298, sequence (P71298 whole entry): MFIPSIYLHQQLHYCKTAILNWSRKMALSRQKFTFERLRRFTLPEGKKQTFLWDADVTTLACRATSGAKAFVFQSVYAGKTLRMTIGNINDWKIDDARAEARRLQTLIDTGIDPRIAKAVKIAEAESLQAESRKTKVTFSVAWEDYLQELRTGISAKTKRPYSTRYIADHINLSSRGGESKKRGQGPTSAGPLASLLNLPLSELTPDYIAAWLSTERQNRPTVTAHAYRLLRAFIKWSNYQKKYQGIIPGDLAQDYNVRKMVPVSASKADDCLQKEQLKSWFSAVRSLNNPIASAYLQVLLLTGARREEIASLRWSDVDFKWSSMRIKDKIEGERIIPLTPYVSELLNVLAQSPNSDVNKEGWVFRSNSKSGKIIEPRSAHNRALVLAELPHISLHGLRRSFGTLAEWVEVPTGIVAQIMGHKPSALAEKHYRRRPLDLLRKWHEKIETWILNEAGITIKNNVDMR
UniProt P37595, sequence (P37595 whole entry): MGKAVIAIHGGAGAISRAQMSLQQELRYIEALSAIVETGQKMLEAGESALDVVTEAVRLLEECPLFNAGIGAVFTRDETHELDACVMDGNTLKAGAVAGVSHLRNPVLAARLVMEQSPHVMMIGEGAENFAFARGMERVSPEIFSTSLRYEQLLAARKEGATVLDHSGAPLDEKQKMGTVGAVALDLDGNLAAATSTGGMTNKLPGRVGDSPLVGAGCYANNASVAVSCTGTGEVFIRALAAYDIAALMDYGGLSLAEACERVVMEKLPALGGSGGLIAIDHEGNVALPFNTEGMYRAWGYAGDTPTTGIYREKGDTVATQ
UniProt P25539, sequence (P25539 whole entry): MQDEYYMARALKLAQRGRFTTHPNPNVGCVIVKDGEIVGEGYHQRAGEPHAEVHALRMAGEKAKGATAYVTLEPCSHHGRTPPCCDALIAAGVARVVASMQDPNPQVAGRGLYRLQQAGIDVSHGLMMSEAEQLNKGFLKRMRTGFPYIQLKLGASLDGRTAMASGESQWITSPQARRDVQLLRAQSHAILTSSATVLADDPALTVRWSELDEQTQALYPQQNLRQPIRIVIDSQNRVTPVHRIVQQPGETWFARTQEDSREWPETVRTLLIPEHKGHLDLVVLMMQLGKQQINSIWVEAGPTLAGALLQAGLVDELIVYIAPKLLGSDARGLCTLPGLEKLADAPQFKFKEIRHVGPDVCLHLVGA
UniProt P0AA41, sequence (P0AA41 whole entry): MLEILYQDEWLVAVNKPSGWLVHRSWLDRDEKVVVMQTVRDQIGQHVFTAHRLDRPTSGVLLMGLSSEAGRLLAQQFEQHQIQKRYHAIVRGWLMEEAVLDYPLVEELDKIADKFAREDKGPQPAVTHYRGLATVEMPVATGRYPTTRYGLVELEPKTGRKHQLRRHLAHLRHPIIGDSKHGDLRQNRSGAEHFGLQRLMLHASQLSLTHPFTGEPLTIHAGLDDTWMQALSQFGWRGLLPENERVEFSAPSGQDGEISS
UniProt P76014, sequence (P76014 whole entry): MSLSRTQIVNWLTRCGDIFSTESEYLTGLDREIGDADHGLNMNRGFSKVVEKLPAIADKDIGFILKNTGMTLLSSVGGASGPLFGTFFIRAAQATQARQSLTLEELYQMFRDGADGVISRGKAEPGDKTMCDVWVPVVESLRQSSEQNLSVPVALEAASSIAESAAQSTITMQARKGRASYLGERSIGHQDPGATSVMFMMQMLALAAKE
UniProt P69789, sequence (P69789 whole entry): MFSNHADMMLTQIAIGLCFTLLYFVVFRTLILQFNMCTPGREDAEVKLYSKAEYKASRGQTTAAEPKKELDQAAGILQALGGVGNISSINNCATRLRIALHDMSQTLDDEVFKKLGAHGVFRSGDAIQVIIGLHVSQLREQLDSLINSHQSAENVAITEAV
UniProt P76543, sequence (P76543 whole entry): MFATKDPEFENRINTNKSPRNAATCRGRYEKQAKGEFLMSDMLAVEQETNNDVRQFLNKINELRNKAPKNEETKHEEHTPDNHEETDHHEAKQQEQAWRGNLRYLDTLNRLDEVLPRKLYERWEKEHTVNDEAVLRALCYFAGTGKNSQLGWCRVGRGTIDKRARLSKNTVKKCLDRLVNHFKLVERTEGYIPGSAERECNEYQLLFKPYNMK
UniProt P52073, sequence (P52073 whole entry): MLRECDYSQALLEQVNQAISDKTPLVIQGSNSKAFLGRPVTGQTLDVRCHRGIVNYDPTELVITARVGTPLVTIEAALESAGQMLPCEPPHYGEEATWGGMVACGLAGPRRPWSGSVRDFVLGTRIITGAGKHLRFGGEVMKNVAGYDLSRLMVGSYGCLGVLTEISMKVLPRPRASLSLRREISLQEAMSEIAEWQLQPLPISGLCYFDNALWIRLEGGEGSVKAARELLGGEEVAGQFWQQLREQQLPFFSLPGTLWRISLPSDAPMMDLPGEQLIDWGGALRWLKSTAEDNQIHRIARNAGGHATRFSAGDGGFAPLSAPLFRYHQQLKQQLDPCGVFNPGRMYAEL
UniProt P24200, sequence (P24200 whole entry): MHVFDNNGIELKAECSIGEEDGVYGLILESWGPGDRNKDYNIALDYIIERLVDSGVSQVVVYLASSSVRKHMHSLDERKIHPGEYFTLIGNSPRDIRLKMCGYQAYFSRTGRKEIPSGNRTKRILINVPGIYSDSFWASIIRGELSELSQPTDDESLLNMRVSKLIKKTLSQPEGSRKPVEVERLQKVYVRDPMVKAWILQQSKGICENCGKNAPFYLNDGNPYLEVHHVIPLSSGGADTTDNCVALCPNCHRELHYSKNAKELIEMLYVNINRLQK
UniProt P77610, sequence (P77610 whole entry): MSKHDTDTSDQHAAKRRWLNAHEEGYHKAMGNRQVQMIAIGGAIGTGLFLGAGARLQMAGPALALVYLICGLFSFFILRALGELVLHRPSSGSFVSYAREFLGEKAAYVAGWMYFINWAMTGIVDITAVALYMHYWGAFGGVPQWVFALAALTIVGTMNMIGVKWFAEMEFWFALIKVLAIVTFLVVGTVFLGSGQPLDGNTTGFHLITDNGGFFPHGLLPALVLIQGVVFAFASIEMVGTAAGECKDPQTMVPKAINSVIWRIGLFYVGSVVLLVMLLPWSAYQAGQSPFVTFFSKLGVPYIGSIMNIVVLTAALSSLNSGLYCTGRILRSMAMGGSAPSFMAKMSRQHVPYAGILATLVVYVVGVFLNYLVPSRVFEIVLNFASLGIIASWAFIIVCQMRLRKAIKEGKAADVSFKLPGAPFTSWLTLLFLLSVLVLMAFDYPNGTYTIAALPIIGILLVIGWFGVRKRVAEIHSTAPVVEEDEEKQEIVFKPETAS
UniProt P09053, sequence (P09053 whole entry): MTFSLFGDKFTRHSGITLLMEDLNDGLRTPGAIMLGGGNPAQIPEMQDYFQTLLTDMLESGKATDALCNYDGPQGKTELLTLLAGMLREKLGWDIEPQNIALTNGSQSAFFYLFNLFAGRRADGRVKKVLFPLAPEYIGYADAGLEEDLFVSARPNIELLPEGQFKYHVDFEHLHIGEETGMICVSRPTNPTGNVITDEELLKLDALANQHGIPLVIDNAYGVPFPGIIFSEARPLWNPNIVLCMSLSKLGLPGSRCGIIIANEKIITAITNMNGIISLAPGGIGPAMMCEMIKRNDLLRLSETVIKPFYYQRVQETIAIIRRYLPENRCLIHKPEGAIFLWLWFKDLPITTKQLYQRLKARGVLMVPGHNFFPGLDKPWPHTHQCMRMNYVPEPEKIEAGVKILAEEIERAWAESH

| Target | log2 fold change |
| --- | --- |
| UniProt P39353 (peptide sequence: EGVIGEILSCHTKR, peptide start residue: 135) | -0.665 |
| UniProt P23865 (peptide sequence: VRLEILPAGK, peptide start residue: 315) | 1.04 |
| UniProt P69789 (peptide sequence: LYSKAEYK, peptide start residue: 48) | -1.96 |
| UniProt P76256 (peptide sequence: DENGIWHGEETEAVLKPEIVHER, peptide start residue: 130) | -0.588 |
| UniProt P37344 (peptide sequence: ETLLNYR, peptide start residue: 215) | -1.98 |
| UniProt P75785 (peptide sequence: SLGLTLNR, peptide start residue: 266) | -0.884 |
| UniProt P36879 (peptide sequence: TYPGGVQALR, peptide start residue: 13) | -3.15 |
| UniProt P04968 (peptide sequence: EALLAVTIPEEK, peptide start residue: 338) | 0.397 |
| UniProt P08373 (peptide sequence: VNGNAGSFFKNPVVSAETAK, peptide start residue: 223) | 0.267 |
| UniProt P77610 (peptide sequence: WLNAHEEGYHK, peptide start residue: 18) | -0.358 |
| UniProt P24200 (peptide sequence: TLSQPEGSR, peptide start residue: 169) | -0.499 |
| UniProt P52073 (peptide sequence: LEGGEGSVK, peptide start residue: 217) | -0.566 |
| UniProt P23836 (peptide sequence: VLVVEDNALLR, peptide start residue: 3) | 0.563 |
| UniProt P75728 (peptide sequence: LVIGADGANSQVR, peptide start residue: 160) | 0.798 |
| UniProt P77754 (peptide sequence: DLNLTDAQK, peptide start residue: 54) | -0.35 |
| UniProt P09147 (peptide sequence: REGDLPAYWADASKADR, peptide start residue: 292) | 0.627 |

| Target | log2 fold change |
| --- | --- |
| UniProt P76543 (peptide sequence: NSQLGWCR, peptide start residue: 147) | -0.802 |
| UniProt P37595 (peptide sequence: AQMSLQQELR, peptide start residue: 18) | 0.693 |
| UniProt P14294 (peptide sequence: VQTPVLGLVVR, peptide start residue: 198) | -0.642 |
| UniProt P71298 (peptide sequence: QNRPTVTAHAYR, peptide start residue: 218) | -1.54 |
| UniProt P0A6H5 (peptide sequence: VQAIEKNR, peptide start residue: 113) | 1.65 |
| UniProt P24193 (peptide sequence: AVVTSMAETAR, peptide start residue: 111) | -1.88 |
| UniProt P37760 (peptide sequence: ALQEYCAK, peptide start residue: 138) | -1.03 |
| UniProt P33343 (peptide sequence: LSLITNDKITGNDK, peptide start residue: 95) | -0.561 |
| UniProt P04825 (peptide sequence: GLENLSGDLYEK, peptide start residue: 853) | -0.937 |
| UniProt P09053 (peptide sequence: ILAEEIERAWAESH, peptide start residue: 404) | -0.817 |
| UniProt P76014 (peptide sequence: EIGDADHGLNMNR, peptide start residue: 32) | -2.08 |
| UniProt P0AA37 (peptide sequence: LLLHAEMLTITHPAYGNSMTFK, peptide start residue: 193) | -0.465 |
| UniProt P0AA41 (peptide sequence: LLAQQFEQHQIQKR, peptide start residue: 72) | -1.05 |
| UniProt P25539 (peptide sequence: LADAPQFK, peptide start residue: 342) | -0.381 |
| UniProt P55135 (peptide sequence: RLSDSPER, peptide start residue: 69) | -0.744 |
